# Laboratory results from PubChem BioAssay (NCI).
# Compounds without any hit were thinned out: in the full panel of roughly 83,000, 20% have a hit.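 Method: cells in 96-well plates; compound added at one concentration; 48 h incubation; percent growth measured; values under 10 scored active.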 The source made the active and inactive calls.
# System: HL-60(TB) leukemia
# Test: NCI-60 one-dose screen, 48 h (100 = growth as untreated, 0 = no growth, -100 = all killed)
# Conditions: 10 µM unless noted
row,SMILES,growth
1,Cc1ccc(S(=O)(=O)NC(=O)n2cc(-c3ccncc3)c(-c3ccc(Cl)c(O)c3)n2)cc1,85.1% (inactive)
2,Cc1ccc(S(=O)(=O)N2CCC(=O)c3ccccc32)cc1,60.3% (inactive)
3,CCCCCCCCCCCCCCCCOCCCOP(=O)(O)C1CCCN(O)C1=O (stereo not given),-13.6% (active)
4,Nc1nc(CSc2n[nH]c(N)n2)nc(Nc2ccccc2)n1,92.7% (inactive)
5,Fc1ccc(Nc2nc(Nc3ccc(-c4nc5ccccc5[nH]4)cc3)nc(N3CCCC3)n2)cc1,5.97% (active)
6,NC(=O)c1cccc(-n2ccc3cc(NC(=O)Nc4ccc(Cl)c(Cl)c4)ccc32)n1,102% (inactive)
7,O=C1OCC2=C1C(c1cccc(C(F)(F)F)c1)c1cc3c(cc1N2CCO)OCCO3 (stereo not given),-29.5% (active)
8,CCCCCCCC1(C)NC(=O)NC1=O (stereo not given),100% (inactive)
9,CC[N+](CC)(CCCC(C)[N+]1(Cc2ccccc2)C(C)=CC=C1C)Cc1ccccc1 (stereo not given),37.1% (inactive)
10,CC1CCCC(C(=O)O)C1C(=O)O (stereo not given),81.8% (inactive)
11,CN1CCN(c2ccc(NC3=CC(=O)c4ncncc4C3=O)cc2)CC1,-32.1% (active)
12,Cc1ccc(-c2csc(N(C(=O)N3CCN(c4cc5c(cc4F)c(=O)c(C(=O)O)cn5C4CC4)CC3)c3ccccc3)n2)cc1,1.91% (active)
13,CC(C)(C)OC(=O)N1CCN(CCn2cc(C(F)(F)F)c3c(Cl)ncnc32)CC1,16.4% (inactive)
14,O=[N+]([O-])c1ccc(-c2nc(Cl)c3c(n2)CCCC3)o1,93.8% (inactive)
15,O=C1c2ccccc2C(=O)c2cc(Cn3cc[n+](Cc4ccc5ccccc5c4)c3)ccc21,43% (inactive)
